Laboratory results as given in PubChem BioAssay (NCI).
The panel holds about 79,000 compounds, 15% with a hit somewhere; the sample as a whole holds those more often. Values without a mark were called inactive. Calls of active or inactive are those of the source. Rule as the data show it: active = growth inhibition above about 70%; inactive = the rest.

Assays:
[1] = NCI Yeast Anticancer Drug Screen. Data for the rad50 strain (AID 155);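 also: 0% = growth of vehicle-only cultures of the same strain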; details: S. cerevisiae rad50 strain growth inhibition, active compounds read high
Summary of the method: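 A DNA repair-deficient yeast mutant serves as the test organism; compound-induced growth inhibition is calculated against vehicle-treated cells.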

[2] = NCI Yeast Anticancer Drug Screen. Data for the mec2-1 strain (AID 157); details: S. cerevisiae mec2-1 strain, active compounds read high
Summary of the method: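 Vehicle-treated cultures served as reference for growth inhibition of compound-exposed mec2-1 yeast.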

[3] = NCI Yeast Anticancer Drug Screen. Data for the sgs1 mgt1 strain (AID 161);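 also: 0% = growth of cultures given vehicle only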; details: S. cerevisiae sgs1 mgt1 strain, active compounds read high
Summary of the method: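 Mutant yeast exposed to compound; growth scored against vehicle-only wells.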

[4] = NCI Yeast Anticancer Drug Screen. Data for the cln2 rad14 strain (AID 165);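 also: 0% = growth equal to vehicle treated cultures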; details: S. cerevisiae cln2 rad14 strain, active compounds read high
Summary of the method: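 Each compound was tested on cln2 rad14 yeast. Inhibition of growth was calculated against vehicle-exposed controls.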

[5] = NCI Yeast Anticancer Drug Screen. Data for the bub3 strain (AID 167); details: S. cerevisiae bub3 mutant strain, active compounds read high
Summary of the method: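 Inhibition values come from growth of compound-treated mutant yeast normalised to vehicle-treated controls.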

[6] = NCI Yeast Anticancer Drug Screen. Data for the mlh1 rad18 strain (AID 175); details: S. cerevisiae mlh1 rad18 strain growth inhibition, active compounds read high
Summary of the method: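 Vehicle-treated cultures served as the reference for growth inhibition in a yeast strain carrying DNA damage repair alterations exposed to each compound.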

[7] = at 5.0 µM (retest, dose inferred, filed as 0.5)
[8] = at 50.0 µM (retest, dose inferred, filed as 5.0)

| SMILES | growth inhibition [1, 7] | growth inhibition [1, 8] | growth inhibition ([1]; at 50.0 µM) | growth inhibition [2, 7] | growth inhibition [2, 8] | growth inhibition ([2]; at 50.0 µM) | growth inhibition [3, 7] | growth inhibition [3, 8] | growth inhibition ([3]; at 50.0 µM) | growth inhibition [4, 7] | growth inhibition [4, 8] | growth inhibition ([4]; at 50.0 µM) | growth inhibition [5, 7] | growth inhibition [5, 8] | growth inhibition ([5]; at 50.0 µM) | growth inhibition [6, 7] | growth inhibition [6, 8] | growth inhibition ([6]; at 50.0 µM) |
| --- | --- | --- | --- | --- | --- | --- | --- | --- | --- | --- | --- | --- | --- | --- | --- | --- | --- | --- |
| NC1=NC2=C(CCCC2)C(c2cccs2)S1 (centres undefined) | 57% | 82% (active) | 65.8% | 39% | 78% (active) | 32.4% | 76% (active) | 87% (active) | 75.7% (active) | 45% | 49% | 37% | 38% | 74% (active) | 61.7% | 61% | 92% (active) | 60.6% |
| N/C(=N\N=C\c1cc(I)cc(I)c1O)NO | 11% | 98% (active) | 95.5% (active) | 1% | 96% (active) | 95.3% (active) | 2% | 98% (active) | 97.6% (active) | 38% | 89% (active) | 93.7% (active) | -2% | 99% (active) | 96.7% (active) | 24% | 99% (active) | 97.9% (active) |
| O=[N+]([O-])c1cccc(/C=N/Nc2ccc3ccccc3n2)c1O | 30% | 20% | 98% (active) | 1% | -23% | 98.8% (active) | 26% | 24% | 97.4% (active) | 1% | 3% | 93.3% (active) | 2% | 7% | 97.8% (active) | 16% | 14% | 97.5% (active) |
| O=C(Cc1nc2ccc([N+](=O)[O-])cc2[nH]c1=O)C(=O)Nc1cc(Cl)c(Cl)cc1Cl | -16% | -2% | 8.05% | -16% | -7% | -5.45% | -7% | -15% | -6.05% | -25% | -6% | 6.65% | -16% | 2% | 23.9% | -4% | -13% | 26.1% |
| Cc1cc(Cl)cc2c1NC(=O)C2(O)C/C(=N/NC(=O)CC#N)c1cccc([N+](=O)[O-])c1 (centres undefined) | 4% | 20% | 59.1% | -13% | 35% | 38.1% | -1% | -4% | 62.2% | -3% | 1% | 9.4% | 1% | 13% | 15.4% | 1% | -23% | 76.8% (active) |
| C(=NCCc1ccccc1)c1ccccc1B1OB(c2ccccc2C=NCCc2ccccc2)OB(c2ccccc2C=NCCc2ccccc2)O1 | 94% (active) | 99% (active) | 99.6% (active) | 93% (active) | 100% (active) | 99.8% (active) | 90% (active) | 99% (active) | 99.7% (active) | 77% (active) | 98% (active) | 99.3% (active) | 79% (active) | 99% (active) | 99.7% (active) | 92% (active) | 99% (active) | 99.5% (active) |
| C/C(=N\NC(N)=S)C(CN1CCCCC1)C(C1=C(O)c2ccccc2OC1)c1ccccc1 (centres undefined) | 10% | 38% | 64.7% | 6% | 45% | 63% | 19% | 67% | 68.5% | 22% | 62% | 53.7% | 32% | 70% (active) | 71.8% (active) | 20% | 55% | 67.5% |
| CCC(O)C(O)(c1ccccc1)c1nc2ccccc2s1 (centres undefined) | -9% | 15% | 6.75% | 5% | 11% | 5.9% | -7% | 23% | 14% | 7% | 9% | 2.2% | -7% | -12% | -2.65% | 0% | 15% | 15.1% |
| CC(=O)NNc1nc(C)c(C(=O)NNC(=O)C(=O)Nc2ccc(Cl)c([N+](=O)[O-])c2)s1 | 34% | 34% | 70.6% (active) | 19% | 19% | 20.9% | 32% | 32% | 69.2% | 18% | 18% | 51.6% | 19% | 19% | 55.9% | 20% | 20% | 50.4% |
| COC(=O)c1cccc2c3ccccc3c3ccccc3c12 | 6% | 98% (active) | 97.1% (active) | 15% | 98% (active) | 99.5% (active) | 8% | 99% (active) | 99.2% (active) | 6% | 97% (active) | 99.5% (active) | 12% | 97% (active) | 97.8% (active) | 9% | 99% (active) | 99.2% (active) |
| CC(C)=CCC/C(C)=C/COc1ccc(/C=C2/C(=O)N(O)[C@@H](C)C(=O)N2O)cc1 | 51% | 97% (active) | 80.8% (active) | 52% | 98% (active) | 78.2% (active) | 66% | 92% (active) | 78.9% (active) | 54% | 89% (active) | 70.7% (active) | 68% | 97% (active) | 83.3% (active) | 32% | 96% (active) | 79.2% (active) |
| CN(C)c1ccc(/C=C2/Oc3ccc(Cl)cc3C2=O)cc1 | -2% | 98% (active) | 87.8% (active) | 25% | 98% (active) | 90.7% (active) | -5% | 97% (active) | 89.5% (active) | 28% | 97% (active) | 89% (active) | -24% | 98% (active) | 89.9% (active) | 19% | 97% (active) | 86% (active) |
| Cc1ccc(-c2c(N)[n+]([O-])c3ccccc3[n+]2[O-])cc1 | 34% | 95% (active) | 99.3% (active) | 32% | 99% (active) | 99.3% (active) | 47% | 100% (active) | 99.2% (active) | 46% | 98% (active) | 98.3% (active) | 54% | 99% (active) | 99.2% (active) | 81% (active) | 99% (active) | 99% (active) |
| COC1C(N)C(OC2C(Oc3cccc4c(O)c5c(=O)oc6ccc(C)c7c(=O)oc(c34)c5c67)OC(C)C(O)C2(C)O)OC(C)C1O (centres undefined) | 12% | 48% | 26.8% | -6% | 8% | 20.3% | 29% | 32% | 23.1% | 8% | 36% | 32% | 19% | 30% | 19.4% | 11% | 15% | 60.4% |
| Cc1[nH]c2ccccc2c1-c1ccccc1 | -126% | 98% (active) | 99.5% (active) | -48% | 99% (active) | 99.6% (active) | -65% | 98% (active) | 99.5% (active) | -53% | 99% (active) | 99% (active) | -62% | 98% (active) | 99.4% (active) | -122% | 98% (active) | 99.5% (active) |
| COC(=O)CCc1c(Cc2ccc[nH]2)[nH]c(C(=O)OCc2ccccc2)c1C | -20% | 91% (active) | 55% | -12% | 92% (active) | 71% (active) | -12% | 94% (active) | 69% | -32% | 95% (active) | 77.5% (active) | -35% | 92% (active) | 76.3% (active) | -5% | 94% (active) | 74.8% (active) |
| COc1ccccc1OCC(COC(=O)Nc1ccc(C)cc1)OC(=O)Nc1ccc(C)cc1 (centres undefined) | 2% | 2% | 88.4% (active) | -5% | -5% | 82.4% (active) | -18% | -18% | 85.2% (active) | -2% | -2% | 78.6% (active) | -1% | -1% | 85% (active) | -1% | -1% | 78.7% (active) |
| O=C(CSc1nnc(-c2ccc(N=Cc3ccc(Cl)cc3)cc2)o1)Nc1ccccc1Cl | 22% | 57% | 54.8% | -10% | 44% | -11.8% | 7% | 40% | 6.25% | 14% | 28% | -54.5% | -1% | 20% | -11.8% | 2% | 58% | 20.4% |
